TRPV1 PAM: enhances activation of the human vanilloid receptor TRPV1. Q8NER1. potentiation, % at 8.33 µM. TRPV1-expressing cells, Fluo-8 calcium influx, capsaicin EC20 potentiation. AID 540277. actives 0.02% (n = 320,000); in the data active = potentiation above about 80%; inconclusive = between about 30% and that limit; note: 0% is about no effect
Target sequence (Q8NER1 whole entry, looked up): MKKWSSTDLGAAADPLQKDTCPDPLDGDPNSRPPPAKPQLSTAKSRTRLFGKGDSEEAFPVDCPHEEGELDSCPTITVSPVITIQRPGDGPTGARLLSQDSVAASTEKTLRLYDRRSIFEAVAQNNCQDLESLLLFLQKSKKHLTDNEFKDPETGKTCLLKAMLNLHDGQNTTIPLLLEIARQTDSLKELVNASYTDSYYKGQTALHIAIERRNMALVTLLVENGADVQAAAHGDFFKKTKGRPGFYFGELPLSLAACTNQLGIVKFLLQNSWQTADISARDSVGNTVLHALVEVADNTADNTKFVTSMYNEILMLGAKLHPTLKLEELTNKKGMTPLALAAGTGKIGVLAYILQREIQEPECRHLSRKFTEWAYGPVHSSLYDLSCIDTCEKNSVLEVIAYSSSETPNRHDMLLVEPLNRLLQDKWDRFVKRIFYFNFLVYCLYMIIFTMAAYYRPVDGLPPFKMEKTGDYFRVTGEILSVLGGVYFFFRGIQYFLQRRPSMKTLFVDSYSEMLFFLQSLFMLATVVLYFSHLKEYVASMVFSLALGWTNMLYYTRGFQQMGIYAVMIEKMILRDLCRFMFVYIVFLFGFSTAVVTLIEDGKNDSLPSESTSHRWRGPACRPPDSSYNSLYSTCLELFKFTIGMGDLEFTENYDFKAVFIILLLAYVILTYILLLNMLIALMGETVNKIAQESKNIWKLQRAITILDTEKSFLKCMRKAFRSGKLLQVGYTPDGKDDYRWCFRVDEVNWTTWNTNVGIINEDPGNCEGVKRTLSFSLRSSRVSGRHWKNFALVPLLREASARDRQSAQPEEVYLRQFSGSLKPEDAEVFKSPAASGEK
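Fluo-8 calcium influx in TRPV1-expressing cells, kinetic read (ex 480/em 520 nm). Compound added and read 3 min for agonist activity, followed by capsaicin at EC20 final and 2 min further read for enhancement.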
p53 reactivator: re-activators of mutant p53; H1299 p53-A138V BP100-luciferase reporter, luminescence, 24 h; Potency, µM (highest dose often 92.2 µM), for the others: top-dose activity change, positive = activation, most hits filed as activators; actives 0.063% (n = 320,000); active = well fitted activation curve with a large enough effect; inconclusive = small, poorly fitted or top-dose-only effect; inactive = no such curve, though single readings can be large or run the other way; note: potency is the fitted concentration of half-maximal effect; % of control where 0% means no effect; nearly all actives have a fitted effect of over 45% in size
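H1299 (p53-null), stable ts p53-A138V + BP100-Luc; 1000 cells/well, Opti-MEM/10% FBS; cpd 4 pt, 1:5; 24 h, 37 deg C, 5% CO2; detection reagent 10 min RT; luminescence.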
KCNH2 3.1 block: inhibitors of human KCNH2 3.1 potassium channel isoform. U2OS KCNH2 3.1, thallium flux FluxOr; stronger effect = lower value. activity change, % (tested at about 1.8 µM). actives 0.95% (n = 340,000). AID 720553;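 active = maximum activity change below -70%; inconclusive = maximum activity change from -70% to -50%; inactive = maximum activity change above -50%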;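 note: thallium influx rate constant from kinetic fluorescence after stimulation buffer; % is set by controls: 0 for no effect and ±100 for the full control effect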
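Channel expression came from 3.1 mutant virus (1.77 x 10^8 /mL) applied to suspended U2OS cells for 4 h. Flux was tracked with FluxOr dye plus Red40 quencher, and kinetic rate constants normalized to controls.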
ClpP mod: qHTS Assay for Activators of ClpP. AID 651965, 2013. Potency, µM (titrated, usually from 57.5 µM), for inactives: top-dose activity change, negative = active. ATP-dependent Clp protease proteolytic subunit (Bacillus subtilis (strain 168)), P80244. purified B. subtilis ClpP, FRET peptide cleavage, 20 min. actives 1.9% (n = 340,000); active = well fitted falling curve with a large enough effect; inconclusive = small, poorly fitted or top-dose-only effect; inactive = no such curve, though single readings can be large or run the other way; note: potency is the fitted concentration of half-maximal effect; the source files actives as falling curves though it sought activators and does not explain the sign; nearly all actives have a fitted effect of over 65% in size
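Purified B. subtilis ClpP, 10 microg/mL final in Tris/HCl pH8 with KCl, BSA, glycerol and Tween-20, cleaved an Abz/nitrotyrosine-quenched decapeptide. Fluorescence (ex 320, em 430) was read at 0 and 20 min at room temperature. Delta was normalized to 5.8 microM ADEP and DMSO/no-enzyme controls.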
TRPV1 ag: activates the human vanilloid receptor TRPV1; Q8NER1; TRPV1-expressing cells, Fluo-8 calcium influx, agonist mode; activation, % at 8.33 µM; actives 0.19% (n = 320,000); in the data active = activation above about 80%; inconclusive = between about 30% and that limit; note: 0% is about no effect
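Cells expressing TRPV1 were dye-loaded with Fluo-8 and read kinetically: 10 s baseline, 3 min after compound (agonist portion), then 2 min after EC20 capsaicin (allosteric enhancer portion). Calcium-bound dye fluorescence at 480/520 nm.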
KCNH2 WT inh: inhibitors of human wildtype KCNH2 potassium channel | Q12809 | U2OS, BacMam KCNH2, thallium flux FluxOr; stronger effect = lower value | activity change, % at 1.84 µM | actives 0.37% (n = 340,000);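 active = maximum activity change below -70%; inconclusive = maximum activity change between -70% and -50%; inactive = maximum activity change above -50%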; note: % is set by controls: 0 for no effect and ±100 for the full control effect
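U2OS cells transduced with wild-type KCNH2 virus are loaded with FluxOr dye for 45 min, and thallium flux is measured in kinetic reads before and after stimulation buffer. Rate constants are normalized to DMSO controls.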
* = called active by the depositor; u = inconclusive; x = no result given. Rows were chosen to be rich in hits. Some 2.6% of all compounds tested hit in one or more screens of this group.

SMILES	TRPV1 PAM	p53 reactivator	KCNH2 3.1 block	ClpP mod	TRPV1 ag	KCNH2 WT inh
Cc1cccc2[nH]cc(/C=C3/C=Nc4ccccc43)c12	x	x	x	-9%	x	x
COc1ccc(OC)c(NCc2nnc(-c3ccccc3)o2)c1	4	6%	0	x	2	7
CCN(CC)S(=O)(=O)c1ccc2[nH]cc(C(=O)NCCCN3CCCCC3)c(=O)c2c1	6	12%	u	28µM*	3	4
CN(C)c1ccc(/C=C/c2ccnc3ccccc23)cc1[N+](=O)[O-]	x	x	x	0%	x	x
Cc1cccc2c(C(O)c3c[nH]c4c(C)cccc34)c[nH]c12	x	x	x	4%	x	x
Cn1c(-c2ccccc2)cc2c3no[n+]([O-])c3ccc21	6	7.1µM*	0	3%	1	-8
O=C(O)C1CCCCC1C(=O)NCc1cn2ccccc2n1 (configuration not stated)	6	-5%	0	5%	-2	-6
CCOc1ccc(N(CC(=O)NCc2ccc(OC)cc2)S(C)(=O)=O)cc1	-7	x	-77*	2%	5	0
O=C(c1ccc(F)cc1)N1CCCC(C(=O)N2CCN(c3ccccc3)CC2)C1 (configuration not stated)	12	1%	1	28µM*	1	1
COC(=O)CSc1nnc(CNS(=O)(=O)c2ccc(C)cc2)n1C	2	-1%	4	1%	-2	-253*
COc1ccc(CN2CCN(Cc3cccn3-c3ncccn3)CC2CCO)c(C)c1C (configuration not stated)	9	-1%	-74*	-1%	-1	-36
CCOc1ccccc1CNC(=O)CC(C)n1ccc(C)n1 (configuration not stated)	x	x	x	0%	x	x
Nc1nc[nH]c(=O)c1N	x	x	x	-28%	x	x
COc1ccc(OC)c(NC(=O)c2c(NCc3ccc(OC)c(OC)c3)sc3c2CCC(C)C3)c1 (configuration not stated)	x	x	x	0%	x	x
CN1CCN(C(=O)Cn2c(-c3cccs3)cc3cc(Cl)ccc32)CC1	x	x	x	32µM*	x	x
CCc1nn(CC(=O)NC(C)c2ccccc2)c(=O)c2cc3sccc3n12 (configuration not stated)	x	x	x	-1%	x	x
CSc1ccccc1NC(=O)CN(C)CC(=O)NCc1ccccc1	-19	0%	-1	1%	20	-4
Cc1ccc(-c2cn3c(n2)sc2cc(C(=O)N4CCCCC4)ccc23)cc1	x	x	x	25µM*	x	x
CCCn1c(SCN2C(=O)c3ccccc3C2=O)nc2cc(Cl)ccc2c1=O	10	3%	-1	25µM*	3	-12
CCOc1ccc2c(=O)c(Oc3ccccc3OCC)coc2c1	2	21%	9	-5%	1	-4
Clc1ccc(OCCCCCN2CCOCC2)cc1	11	x	-19	x	3	5
C(=N\N(c1ccccc1)c1ccccc1)/c1ccc2c(c1)OCO2	x	0%	-6	-13%	x	-30
CCOC1=C2CN(S(=O)(=O)c3ccc(C)cc3)[C@H](c3ccccc3)C[C@@H]2N(S(=O)(=O)c2ccc(Br)cc2)[C@H](c2ccccc2)C1	x	x	x	-6%	x	x
CC(NC(=O)CCNS(=O)(=O)c1ccccc1)c1ccccc1 (configuration not stated)	3	-16%	4	-2%	-4	-156*
OC(COc1ccccc1Cl)CN1CCN(CC(O)COc2ccccc2Cl)CC1 (configuration not stated)	-12	7%	-82*	-4%	9	u
SMILES	TRPV1 PAM	p53 reactivator	KCNH2 3.1 block	ClpP mod	TRPV1 ag	KCNH2 WT inh
COc1ccc(C2C(C#N)=C(N)Oc3c2sc2nc(C)cc(C)c32)cc1 (configuration not stated)	-17	u	0	28µM*	1	-13
COc1ccc(Cn2nnnc2C(c2ccc(C)cc2)N2CCN(C3CCCC3)CC2)cc1 (configuration not stated)	6	-17%	-73*	1%	0	16
CCCN1CCN(CCNC(=O)Nc2cc(C)ccc2OC)CC1	x	x	x	1%	x	x
CCOc1nc(-c2ccccc2)ccc1-c1noc(COC)n1	-9	-8%	-5	35µM*	u	-6
Cc1ccc2oc(=O)c(S(=O)(=O)c3ccc(F)cc3)cc2c1	x	x	x	4%	x	x
N=c1n(CC(=O)c2ccc([N+](=O)[O-])cc2)c2ccccc2n1Cc1ccccc1	3	5%	-75*	0%	4	7
CN(C)CCCN(C(=O)CCc1ccccc1)c1nc2ccc(Br)cc2s1	-19	3%	-87*	x	0	-36
CCOC(=O)NN1C(=O)c2ccccc2NC1c1ccccc1 (configuration not stated)	14	-7%	0	32µM*	-1	3
O=c1c2c(nc3cc(-c4ccc(F)cc4)[nH]n13)CCCC2	-3	7%	-15	10µM*	-4	3
Cc1cc(=O)oc2cc(OCc3nnc(-c4ccccc4Br)o3)ccc12	-1	-1%	-4	28µM*	-4	11
CCOc1ccc(Br)cc1S(=O)(=O)Nc1ccc(C(=O)OCC(=O)Nc2ccc(C#N)cc2)cc1	0	0%	-93*	-8%	-1	-41
CCN1CCc2c(sc(N)c2C(N)=O)C1	1	0%	-6	14µM*	-1	-5
COCCCNC(=O)c1c(N)n(/N=C/c2cccnc2)c2nc3ccccc3nc12	-4	-10%	4	3%	0	-1
COc1ccc(-c2cc(NCCc3ccncc3)n3ncnc3n2)cc1	-5	-8%	-11	32µM*	1	3
Nc1ncnn1Cc1ccccc1	x	x	-3	0%	x	-8
Cc1cccc(N=c2oc3cc(O)ccc3cc2C(N)=O)c1	-8	u	5	28µM*	0	1
O=P(c1ccccc1)(c1ccccc1)N(c1ccccc1)c1ccccc1	-18	-11%	-70*	2%	21	52
COc1ccc(C2C(C#N)C(C#N)N3CCCN23)cc1 (configuration not stated)	-4	-1%	9	32µM*	-1	0
COC(=O)C[C@H]1c2cc(C(F)(F)F)ccc2S(=O)(=O)N1C(C)C	x	x	x	3%	x	x
CCn1cc(C(=O)NCc2cccc(F)c2)c(=O)c2cc(F)c(N3CCN(C(=O)c4ccco4)CC3)cc21	3	11%	-8	25µM*	-1	-3
